Reference: PubChem BioAssay (NCI)
The panel holds about 83,000 compounds, 20% with a hit somewhere; the sample as a whole holds those more often.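 Cell lines were cultured in 96-well plates, exposed to a single compound concentration, and assessed for percent growth 48 hours later.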 Values without a mark were called inactive. Activity calls are given as the source filed them.

These compounds were tested on SNB-19 CNS (assay: NCI-60 one-dose screen, 48 h (100 = growth as untreated, 0 = no growth, -100 = all killed)). Settings: 10 µM unless noted.
Experimental: Growth inhibition of the SNB-19 human tumor cell line is measured as a screen for anti-cancer activity. Cells are grown in 96 well plates and exposed to the test compound for 48 hours. Compounds are tested at a single concentration, which is 10^-5 M for most compounds. The reported endpoint is percent growth (GI% or GIPRCNT), where numbers from 0 - 100% represent growth inhibition, and numbers from -100% - 0 represent cell death. For example, a value of 40 represents 60% growth inhibition. A value of 0 means no net growth occurred over the course of the experiment. A value of -40 indicates 40% of cells at the beginning of the experiment died by the end of the experiment. A value of -100 means all cells are dead at the end of the experiment.
NCI-60 Human Tumor Cell Lines Screen was performed using the standard one-dose NCI protocol, which is described in more detail at https://dtp.cancer.gov/discovery_development/nci-60/default.htm.
Compounds with GIPRCNT values below 10 were considered active. Activity score was based on GIPRCNT using the following formula: […]
Score is 0 for GIPRCNT values of 100 or above, 50 for GIPRCNT values of 0, and 100 for GIPRCNT values of -100.

SMILES | growth
CC12CCC(=O)C=C1CCC1C2CCC2(C)C(C(=O)COC(=O)Cc3ccc(N(CCCl)CCCl)cc3)CCC12 (stereo not given) | 96.2%
CCCCN(CCCC)CC(O)c1ccccc1 (stereo not given) | 106%
C[As](=O)(O)c1ccc(C(=O)O)cc1 | 106%
CCC[CH2][Sn]([CH2]CCC)([CH2]CCC)[O]C(=O)c1ccc(Cl)cc1Cl | -86.3% (active)
C/C1=C/C(=O)O[C@@H]2C[C@@H](CC[C@H](C)/C=C\C=C\CC1)O[C@@](OCCc1ccccc1)([C@@H]1CSC(=O)N1)C2 | 21.5%
C[C@]12CC[C@@H]3c4ccc(OC(=O)Cc5ccc(N(CCCl)CCCl)cc5)cc4CC[C@H]3[C@@H]1CC[C@@H]2OC(=O)Cc1ccc(N(CCCl)CCCl)cc1 | 107%
COc1cc(C2=NN(c3ccccc3)C(c3sc(N(CCCl)CCCl)nc3Cl)C2)cc(OC)c1OC (stereo not given) | 86.4%
O=C1C=CC(=O)C2C1C1(Cl)C(Cl)=C(Cl)C2(Cl)C1(Cl)Cl (stereo not given) | 73.8%
O=S(=O)(Cl)c1ccccc1 (tested in a mixture with another compound) | 100%
O=[N+]([O-])c1ccccc1N1CCNCC1 | 102%
C=CCC1(CC)C(=O)NC(=S)NC1=O | 97.1%
C#CC1(O)CCC2(C)C(CCC3C4CCC(=O)C4(C)CCC32)C1 (stereo not given) | 95%
O=C(O)c1[nH]c(=O)[nH]c(=O)c1F | 91.4%
CC[C@@H](C)/C=C(C)/C=C/C(=O)c1c(O)c(-c2ccc(O)cc2)cn(O)c1=O | 13.6%
CNC(=O)Oc1cccc(OC)c1 | 103%
O=C(NCc1ccc([N+](=O)[O-])cc1)Nc1ccc(S(=O)(=O)F)cc1 | 88.6%
Fc1ccc(C2=NN(c3ccccc3)C(c3sc(N(CCCl)CCCl)nc3Cl)C2)cc1 (stereo not given) | 95.6%
N#Cc1ncc(/N=C/c2ccc(N(CCCl)CCCl)cc2)s1 | 89%
O=C(CCl)NCNC(=O)CCl | 108%
n1nc(-c2nonc2-c2nn[nH]n2)n[nH]1 | 105%

SMILES | growth
CCCCCCCCCCCCOc1ccc(C(=O)Oc2ccc(CSP3(=O)OCC4OC(n5cnc6c(N)ncnc65)C(F)C4OP(=O)(O)OCC4OC(n5ccc(=O)[nH]c5=O)C(F)C4O3)cc2)cc1 (stereo not given) | 101%
COC(=O)C[Se]C(=O)c1ccccc1OC(C)=O | 83.9%
CCCCNCCc1ccccn1 | 113%
Cc1cc(CCl)c(C)cc1CCl | 51%
CCOc1cc(/C=N\Nc2nnc(C)n2N)c(C)cc1N(CCCl)CCCl | 14.2%
CCOC(=O)c1cnc(SCc2ccc(Cl)c(Cl)c2)nc1N1CC1 | 62.9%
COc1ccc(C2=NN(c3ccccc3)C(c3sc(N(CCCl)CCCl)nc3Cl)C2)cc1 (stereo not given) | 93.5%
C[C@]12CC[C@H](OC3OC(O)C(O)C(O)C3O)C=C1CCC1C2CC[C@]2(C)[C@@H](c3ccc(=O)oc3)CC[C@]12O (stereo not given in full) | -98.8% (active)
Cc1ccc(C(=O)C2CN(C)CCC2(O)c2ccc(C)cc2)cc1 (stereo not given) | 118%
CCC(/C=C(C)/C=C/C(=O)c1c(O)c(-c2ccc(O)cc2)c[nH]c1=O)CO (stereo not given) | 90.6%
CNC(C)Cc1ccccc1 (stereo not given) (tested in a mixture with another compound) | 105%
CC(=O)Oc1ccc(Cl)cc1 | 91.2%
COc1ccc(-c2ccc(OC)c(OC)c2OC)cc1 | 38.9%
C[C@@H]1O[C@@H](O[C@H]2CC[C@@]3(C)[C@H](CCC4[C@@H]3C(O)C[C@]3(C)[C@@H](c5ccc(=O)oc5)CC[C@]43O)C2)[C@H](O)[C@H](O)[C@H]1O (stereo not given in full) | -91.1% (active)
Oc1ccccc1OB(Oc1ccccc1O)N(CCCl)CCCl | 87.2%
[N-]=[N+]=NC(C(=O)O)c1ccccc1 (stereo not given) | 100%
CC(C)(NC(=O)c1nn(CCCCCF)c2ccccc12)c1ccccc1 | 106%
CCCC(C)(C)c1ccc2c(c1)OC(C)(C)[C@@H]1CC=C(C)C[C@@H]21 | 103%
Nc1ncnc2c1c(C(=O)NO)cn2C1OC(CO)C(O)C1O (stereo not given) | 11.9%
CCCCn1cc(C(=O)/C(C#N)=C/c2cc3ccccc3nc2Cl)c2cc(OC)ccc21 | 90.3%
